Screening results (PubChem BioAssay)
Shown are actives, neighbours in structure and some others; about 11% of the full set was active somewhere.
JMJD2A Tudor = JMJD2A Tudor domain (human) inhibition. O75164. AlphaScreen JMJD2A-Tudor / H3K4me3 peptide binding. Potency, µM (titrated, usually from 114 µM), inactives show at the top dose activity change, negative = inhibition, usual class: inhibitors. hit rate 4.4% among 390,000. AID 504339; further: potency means the concentration at half of the fitted maximal effect; on the % scale 0 is the no-effect control and ±100 the full control effect; nearly all actives have a fitted effect of over 50% in size
PI5P4Ka inh = PI5P4K alpha (human) kinase inhibition. PI5P4Kalpha enzyme, ADP-Glo luminescence, 60 min; active compounds read low. max response, %. hit rate 1.2% among 330,000. P48426; active means max response of -50% or lower; inconclusive means between -30% and -50%; inactive means -30% or higher; further: value at the top dose of about 77 µM; on the % scale 0 is the no-effect control and ±100 the full control effect
Target sequence (P48426 whole entry, looked up): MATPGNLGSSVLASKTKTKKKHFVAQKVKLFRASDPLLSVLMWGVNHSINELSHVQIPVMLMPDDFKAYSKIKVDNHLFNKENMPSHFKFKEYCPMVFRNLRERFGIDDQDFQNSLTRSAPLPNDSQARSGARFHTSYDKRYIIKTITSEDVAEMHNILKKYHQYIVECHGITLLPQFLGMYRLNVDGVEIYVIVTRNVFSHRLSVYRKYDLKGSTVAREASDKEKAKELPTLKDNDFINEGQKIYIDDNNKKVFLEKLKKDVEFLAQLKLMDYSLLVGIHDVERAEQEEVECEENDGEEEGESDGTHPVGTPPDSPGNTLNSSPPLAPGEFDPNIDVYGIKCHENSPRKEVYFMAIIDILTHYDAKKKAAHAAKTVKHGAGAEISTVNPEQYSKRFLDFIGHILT
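Quantitative HTS of the MLSMR library against PI5P4Kalpha with substrate. ATP added last at 5 microM final; room temperature, 60 minutes. Remaining ATP depleted, ADP converted and read as luminescence.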
G9a block = inhibitors of human histone lysine methyltransferase G9a; Q96KQ7; G9a H3K9 monomethylation, AlphaScreen, 2 h; Potency, µM (series often up to 102 µM), for inactives: top-dose activity, negative = inhibition, most hits filed as inhibitors; hit rate 8.8% among 350,000; AID 504332; further: potency means the concentration at half of the fitted maximal effect; on the % scale 0 is the no-effect control and ±100 the full control effect; nearly all actives have a fitted effect of over 75% in size
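AlphaScreen read-out: biotin-H3K9 peptide (500 nM) methylation by 20 nM enzyme with 20 uM SAM, 2 h at room temperature after 15 min compound preincubation; anti-monomethyl H3K9 antibody plus donor/acceptor beads, 10 min dark.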
HP1b chromo inh = inhibitors of HP1-beta chromodomain binding to methylated histone tails. Potency, µM (top dose mostly 114 µM), without a hit: at the top dose activity change, negative = inhibition, most hits filed as inhibitors. AID 540317. AlphaScreen HP1-beta / biotin-H3K9me3 peptide binding. hit rate 0.56% among 390,000; further: potency means the concentration at half of the fitted maximal effect; nearly all actives have a fitted effect of over 70% in size
Target sequence (P83916 whole entry, looked up): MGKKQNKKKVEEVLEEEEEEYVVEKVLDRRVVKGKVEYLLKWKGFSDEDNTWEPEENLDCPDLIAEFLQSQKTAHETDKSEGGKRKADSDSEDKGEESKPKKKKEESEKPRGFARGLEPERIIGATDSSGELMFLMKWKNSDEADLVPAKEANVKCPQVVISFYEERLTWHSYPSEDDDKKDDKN
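Compound inhibition of the preformed complex between 50 nM HP1-beta and 50 nM biotinylated H3K9me3 peptide was read by AlphaScreen. Buffer was PBS pH 7.4 with 0.01% Tween-20. Incubations ran 30 min at room temperature, with 10 ug/mL donor/acceptor beads.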
L3MBTL1 inh = inhibitors of human L3MBTL1; AlphaScreen L3MBTL1–H3K9me1 peptide binding; hit rate 0.66% among 230,000; Q9Y468; AID 485360; Potency, µM (highest dose often 57.1 µM), inactives show at the top dose activity, negative = inhibition, hits mostly inhibitors; further: potency means the concentration at half of the fitted maximal effect; on the % scale 0 is the no-effect control and ±100 the full control effect; nearly all actives have a fitted effect of over 60% in size
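Displacement of a biotinylated histone H3(1-15) peptide monomethylated at Lys9 (75 nM) from L3MBTL1 (50 nM) was measured by AlphaScreen after a 30 min room-temperature compound incubation; cefsulodin titration served as intraplate control.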
BAZ2B block = inhibitors of human BAZ2B bromodomain. Potency, µM (highest dose often 114 µM), for inactives: top-dose activity change, negative = inhibition, actives largely listed as inhibitors. AlphaScreen BAZ2B-H3K14Ac peptide displacement. AID 504333. hit rate 4.4% among 360,000. Q9UIF8; further: potency means the concentration at half of the fitted maximal effect; on the % scale 0 is the no-effect control and ±100 the full control effect; nearly all actives have a fitted effect of over 60% in size
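Complex of BAZ2B and biotin-H3K14Ac (50 nM apiece) forms over 30 min at RT, then faces library compounds up to 110 uM for another 30 min; AlphaScreen beads added, 20 min dark incubation, luminescence read.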
Numbers without * were called inactive; u = inconclusive; x = no result given; [ ] = dose if it differs, or a comment. Unless noted, the call rests on the fitted dose curve; in most records, active means well fitted inhibition curve with a large enough effect; inconclusive means small, poorly fitted or top-dose-only effect; inactive means no such curve, though single readings can be large or run the other way.

SMILES	JMJD2A Tudor	PI5P4Ka inh	G9a block	HP1b chromo inh	L3MBTL1 inh	BAZ2B block
CC1CCN(C(=O)c2[nH]cnc2C(=O)NCC(=O)OC(C)(C)C)CC1	-13%	0	5%	14%	-1%	-27%
Cc1ccc(NC(=O)CN(C)C(C)C(=O)Nc2ccc(S(=O)(=O)N3CCCC3)cc2)cc1 (stereo unspecified)	-14%	0	3%[2.33 µM]	26%	-1%	3%
CC(C)C(=O)OCC(=O)[C@@]12OC(C3CCCCC3)O[C@@H]1CC1C3CCC4=CC(=O)C=C[C@]4(C)C3[C@@H](O)C[C@@]12C (stereo partly specified)	x	x	-3%[12.7 µM]	x	x	x
CCOCCCNCc1ccc(OCc2ccccc2Cl)cc1	-1%	44	5%[59 µM]	28%	2%	8%
O=C(NCCN1CCN(C(=O)c2ccc(Br)cc2)CC1)c1ccc(Br)cc1	-21%	1	1%	39%	x	-5%
COc1ccc(OC(=O)c2nc(SCc3ccccc3C)ncc2Cl)cc1	3%	x	44%[59 µM]	65%	x	25%
S=C1NCN(Cc2ccco2)CN1c1cccc2ccccc12	-24%	0	-36%	22%	-10%	-23%
COc1ccccc1/C=C/c1nc(S(=O)(=O)c2ccccc2)c(NCCN(C)C)o1	u	-16	u	29%	x	-18%
COc1ccc(C(=O)c2nc3c(n2O)CCCC3)cc1OC	50µM*	7	u	1%	x	-27%
C=CCN(CC=C)C(=S)NC(=O)/C=C/c1ccccc1	22µM*	-18	17%[59 µM]	u	0%	6%
COc1ccc(N2C(=O)CC(NCCNc3ccc([N+](=O)[O-])cn3)C2=O)cc1 (stereo unspecified)	-18%	3	6.3µM*	23%	5%	-22%
O=C(c1ccc2c(c1)N(Cc1ccc(F)cc1)C(=O)c1ccccc1S2(=O)=O)N1CCCCC1	-31%	x	0%[59 µM]	7%	x	-25%
Cc1occc1-c1nnc(SCC(=O)c2ccc(F)cc2)n1Cc1ccco1	-30%	-14	10µM*	-3%	-23%[11.4 µM]	50µM*
COC(=O)C(CC(=O)c1ccc(Br)cc1)n1cccn1 (stereo unspecified)	-10%	-3	40µM*	8%	2%	1%
CN(C)c1ccc(/C=N/Nc2cccc(C(=O)O)c2)cc1	u	-7	7.9µM*	31%	x	u
CC(C)(C)C1CCc2c(sc(NC(=O)CCC(=O)O)c2C(=O)Nc2ccccc2C(F)(F)F)C1 (stereo unspecified)	56µM*	x	u	-17%	x	50µM*
COc1ccc(CCNc2nc(SCc3ccc(F)cc3)nc3ccccc23)cc1OC	-19%	x	-3%[59 µM]	55%	x	19%
COc1ccc(CN2CCN(c3ccccn3)CC2)c(OC)c1C	56µM*	1	x	u	-3%	50µM*
N=C1/C(=C\c2ccc(SCc3ccco3)o2)C(=O)N=C2SC=NN12	u	-58*	2%[59 µM]	0%	-29%	u
COC(=O)C1=C(C)N(Cc2ccccc2)C(=O)/C1=C\c1ccco1	u	-10	28µM*	u	u	18µM*
Cc1ccc(S(=O)(=O)c2nc(-c3ccc(F)cc3)oc2SCC(=O)NCC2CCCO2)cc1 (stereo unspecified)	-10%	x	u	23%	0%	5%
O=C(NCC1CCCN1S(=O)(=O)c1ccccc1)C(=O)NC1CC1 (stereo unspecified)	35µM*	-8	50µM*	0%	7%	5%
O=C(Cn1c(=O)n(Cc2ccco2)c(=O)c2sc3ccccc3c21)Nc1ccccc1C(F)(F)F	-9%	x	-2%[59 µM]	42%	x	-12%
Cc1ccccc1OCCCCN1CCCCC1	-7%	-9	6%[59 µM]	43%	2%	-3%
Cc1cc(C2(c3ccc(O)c(C)c3)OC(=O)c3ccccc32)ccc1O	u	u	u	-25%	u	50µM*
SMILES	JMJD2A Tudor	PI5P4Ka inh	G9a block	HP1b chromo inh	L3MBTL1 inh	BAZ2B block
Cc1cc(C)c2cc(C(=O)Nc3ccc(C)c(F)c3)[nH]c2c1	-17%	0	45µM*	45%	x	-8%
Cc1cccc(N2CCN(C(=O)c3cn(C)c4ccc(S(=O)(=O)N(C)C)cc4c3=O)CC2C)c1 (stereo unspecified)	-20%	x	1%[59 µM]	36%	x	x
CC(=O)Nc1ccc(C2=NNC(=Nc3ccc(S(=O)(=O)N4CCOCC4)cc3)SC2)cc1	-29%	u	2.8µM*	u	u	-22%
Cn1c(NCc2ccc3occc3c2)nc2cc(-c3ccc(F)cc3)sc2c1=O	x	8	x	x	x	x
C=CCN1C(=O)/C(=C\c2ccco2)C(C(=O)OC)=C1C	u	-1	u	-12%	u	45µM*
COc1ccc(C2=CC(c3cccc(C)c3)n3nnnc3N2)cc1 (stereo unspecified)	-22%	x	u	78%	x	1%
CC1=C(C)/C(=N/OC(=O)c2cccc([N+](=O)[O-])c2)C=CC1=O	-29%	x	10µM*	10%	0%	-23%
O=C(CSc1nnc(-c2ccccc2)n1Cc1ccco1)Nc1ccc2c(c1)OCCO2	-31%	-8	40µM*	-1%	-5%	-38%
Cc1ccc(C)c(N2CCN(C(=O)CCn3c(=O)[nH]c4ccccc4c3=O)CC2)c1	u	x	-12%[59 µM]	-10%	x	-9%
COC(=O)C(NC(=O)c1ccccc1)(Nc1nccs1)C(F)(F)F (stereo unspecified)	-24%	4	-1%	26%	-8%	0%
N#Cc1nc(Cc2cccc3ccccc23)oc1NCCN1CCCCC1	u	x	u	-10%	-6%	79µM*
COC(=O)c1cc(NS(=O)(=O)c2ccc(NCc3cccnc3)c(N)c2)cc(C(=O)OC)c1	-7%	12	35µM*	37%	-7%	-10%
Cc1c(C(=O)N2CCN(C)CC2)oc2ccc(Br)cc12	-14%	10	x	18%	-7%	-7%
COc1ccc(NC(=O)[C@H]2O[C@@H]3OC(C)(C)O[C@@H]3[C@H]3OC(C)(C)O[C@H]32)c(OC)c1	-4%	x	-2%[59 µM]	31%	x	0%
O=C(NC1CCCC1)c1ccc2c(=O)n(Cc3ccccc3)c(SCc3cccc([N+](=O)[O-])c3)nc2c1	-24%	x	5%[59 µM]	17%[57 µM]	x	0%
